According to PubChem BioAssay (EPA / NIEHS):
Inconclusive results are not listed. The source made the active and inactive calls. The calls were made as follows, unless noted: active = hit-call score of the fitted dose curve at least 0.9, where 1 is the maximum; inactive = score below 0.9.

What was measured:
[1] = target: Paired box protein Pax-6 (Homo sapiens) (UniProt P26367); assay: ATG_Pax6_CIS: Attagene CIS-FACTORIAL HepG2 Assay for human Paired Box 6 (PAX6) (AID 2282956); settings: HepG2 CIS-FACTORIAL PAX6 reporter transcription, RNA readout; actives raise or lower the signal
Chain of Paired box protein Pax-6 (Homo sapiens) (P26367 whole entry, looked up): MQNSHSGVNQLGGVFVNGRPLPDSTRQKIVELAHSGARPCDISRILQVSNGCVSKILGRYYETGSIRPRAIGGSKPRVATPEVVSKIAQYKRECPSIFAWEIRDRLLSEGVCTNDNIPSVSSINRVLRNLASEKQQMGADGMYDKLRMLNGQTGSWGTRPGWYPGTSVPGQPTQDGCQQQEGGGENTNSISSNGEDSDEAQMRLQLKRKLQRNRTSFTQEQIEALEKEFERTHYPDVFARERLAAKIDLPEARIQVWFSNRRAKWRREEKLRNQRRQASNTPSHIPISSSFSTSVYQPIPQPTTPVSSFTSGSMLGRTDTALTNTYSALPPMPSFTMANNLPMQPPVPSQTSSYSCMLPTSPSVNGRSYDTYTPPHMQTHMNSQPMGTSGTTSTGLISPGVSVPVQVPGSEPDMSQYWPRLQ
Summary of the method: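 Fluorescent RT-PCR products separated by capillary electrophoresis report PAX6-linked promoter mRNA in HepG2 cells 24 h post-dose. Curves fitted bidirectionally, DMSO as negative control.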

[2] = ATG_PXRE_CIS: Attagene CIS-FACTORIAL HepG2 Assay for human Pregnane X Receptor Element (PXRE) (AID 2282957); settings: HepG2 Attagene CIS-FACTORIAL PXRE reporter, mRNA; actives raise or lower the signal
Summary of the method: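 Read-out: fluorescence of reporter-specific RT-PCR products resolved by capillary electrophoresis, fitted bidirectionally relative to DMSO. Human HepG2 liver cells carried transfected cis-promoter reporter units and were exposed to chemicals for 24 h.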

[3] = ATG_RORE_CIS: Attagene CIS-FACTORIAL HepG2 Assay for human RAR-related Orphan Receptor Element (RORE) (AID 2282959); settings: HepG2 Attagene cis-factorial RORE reporter, mRNA; actives raise or lower the signal
Summary of the method: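 HepG2 cells transiently transfected with multiple cis-element reporter transcription units, exposed to chemical for 24 h. Reporter mRNA quantified by RT-PCR, 6-FAM primer-extension labeling, HpaI digestion and capillary electrophoresis; bidirectional fit versus DMSO baseline.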

[4] = ATG_Sox_CIS: Attagene CIS-FACTORIAL HepG2 Assay for human SRY-box transcription factor (SOX) (AID 2282960); settings: HepG2 Attagene cis-factorial SOX reporter, mRNA; actives raise or lower the signal
Summary of the method: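 HepG2 cells transiently transfected with cis-element-driven multiple reporter transcription units, dosed 24 h; reporter mRNA measured by RT-PCR, FAM labelling, HpaI digestion and capillary electrophoresis. Bidirectional fit versus DMSO baseline.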

[5] = target: Transcription factor Sp1 (Homo sapiens) (UniProt P08047); assay: ATG_Sp1_CIS: Attagene CIS-FACTORIAL HepG2 Assay for human Specificity Protein 1 (Sp1) (AID 2282961); settings: HepG2 Sp1 cis-reporter transcription, actives raise or lower the signal
Chain of Transcription factor Sp1 (Homo sapiens) (P08047 whole entry, looked up): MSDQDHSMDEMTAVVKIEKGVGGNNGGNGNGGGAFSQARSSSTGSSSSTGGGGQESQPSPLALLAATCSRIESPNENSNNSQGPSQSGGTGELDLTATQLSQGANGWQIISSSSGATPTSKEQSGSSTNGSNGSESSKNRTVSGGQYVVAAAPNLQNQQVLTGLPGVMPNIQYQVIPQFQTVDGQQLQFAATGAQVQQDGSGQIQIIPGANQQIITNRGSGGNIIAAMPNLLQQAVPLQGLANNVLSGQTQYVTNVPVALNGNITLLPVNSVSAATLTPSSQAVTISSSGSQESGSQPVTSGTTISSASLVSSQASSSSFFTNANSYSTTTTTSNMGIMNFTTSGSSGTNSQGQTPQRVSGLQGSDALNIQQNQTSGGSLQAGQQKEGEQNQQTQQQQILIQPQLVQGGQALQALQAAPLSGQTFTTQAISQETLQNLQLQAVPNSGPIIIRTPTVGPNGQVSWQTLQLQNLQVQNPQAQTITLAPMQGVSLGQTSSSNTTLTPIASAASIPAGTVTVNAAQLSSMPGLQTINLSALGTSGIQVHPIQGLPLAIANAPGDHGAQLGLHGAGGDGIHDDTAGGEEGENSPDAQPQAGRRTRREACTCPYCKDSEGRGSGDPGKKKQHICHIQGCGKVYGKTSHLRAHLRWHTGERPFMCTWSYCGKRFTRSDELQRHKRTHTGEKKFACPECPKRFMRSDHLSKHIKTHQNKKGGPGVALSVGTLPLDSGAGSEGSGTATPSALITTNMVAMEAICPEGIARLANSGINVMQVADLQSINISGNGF
Summary of the method: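 HepG2 cells transiently transfected with multiple reporter transcription units driven by cis-regulatory elements; Sp1-responsive reporter mRNA measured 24 h after dosing by RT-PCR and capillary electrophoresis fluorescence, fitted bidirectionally against DMSO baseline.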

[6] = ATG_SREBP_CIS: Attagene CIS-FACTORIAL HepG2 Assay for human Sterol Regulatory Element Binding (SREBP) (AID 2282962); settings: HepG2 Attagene cis-factorial SREBP reporter, mRNA; actives raise or lower the signal
Summary of the method: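 Endogenous factor activity is measured in HepG2 through multiplexed reporter units under cis-element control. Following a 24 h incubation, reporter transcripts are reverse-transcribed, PCR-amplified and sized by capillary electrophoresis; activity is fitted in both directions relative to DMSO.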

[7] = target: Signal transducer and activator of transcription 3 (Homo sapiens) (UniProt P40763); assay: ATG_STAT3_CIS: Attagene CIS-FACTORIAL HepG2 Assay for human Signal Transducer and Activator of Transcription 3 (STAT3) (AID 2282963); settings: HepG2, Attagene cis-factorial STAT3 reporter transcription; actives raise or lower the signal
Chain of Signal transducer and activator of transcription 3 (Homo sapiens) (P40763 whole entry, looked up, the tested form may be a part): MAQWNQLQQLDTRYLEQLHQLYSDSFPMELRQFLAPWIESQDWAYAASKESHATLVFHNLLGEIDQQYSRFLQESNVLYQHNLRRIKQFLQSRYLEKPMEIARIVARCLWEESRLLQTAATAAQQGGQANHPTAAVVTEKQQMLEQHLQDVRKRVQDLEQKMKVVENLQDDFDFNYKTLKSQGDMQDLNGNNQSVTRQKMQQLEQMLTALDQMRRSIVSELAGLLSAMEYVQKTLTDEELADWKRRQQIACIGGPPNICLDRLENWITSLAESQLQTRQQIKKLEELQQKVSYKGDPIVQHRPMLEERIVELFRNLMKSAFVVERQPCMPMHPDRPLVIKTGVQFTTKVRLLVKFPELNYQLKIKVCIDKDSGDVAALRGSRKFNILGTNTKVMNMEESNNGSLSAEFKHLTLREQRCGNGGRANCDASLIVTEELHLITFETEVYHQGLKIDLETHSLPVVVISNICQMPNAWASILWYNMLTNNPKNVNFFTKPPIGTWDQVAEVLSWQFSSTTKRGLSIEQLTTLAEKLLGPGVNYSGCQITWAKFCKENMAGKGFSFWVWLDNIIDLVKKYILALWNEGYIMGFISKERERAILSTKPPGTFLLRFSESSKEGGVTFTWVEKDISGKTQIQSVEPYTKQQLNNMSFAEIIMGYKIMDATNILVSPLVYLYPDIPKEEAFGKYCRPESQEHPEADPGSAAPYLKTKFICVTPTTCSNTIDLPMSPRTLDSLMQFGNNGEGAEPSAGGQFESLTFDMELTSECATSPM
Summary of the method: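 Readout: fluorescent reporter mRNA fragments resolved by capillary electrophoresis. Setup: HepG2 transfected with MRTUs reporting endogenous transcription-factor activity, dosed 24 h. Gain or loss of signal fitted bidirectionally against DMSO control.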

[8] = ATG_TA_CIS: Attagene CIS-FACTORIAL HepG2 Assay for human TA Basal Promoter (AID 2282964); settings: HepG2 Attagene CIS-factorial TA basal promoter reporter; actives raise or lower the signal
Summary of the method: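 HepG2 cells transiently transfected with multiplexed cis-promoter reporter units, dosed 24 h. Reporter mRNA measured by RT-PCR, 6-FAM labelling, HpaI digestion and capillary electrophoresis; bidirectional fit versus DMSO baseline, serving as background control.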

[9] = ATG_TAL_CIS: Attagene CIS-FACTORIAL HepG2 Assay for human TAL Basal Promoter (AID 2282966); settings: HepG2 Attagene cis-factorial TAL promoter reporter; actives raise or lower the signal;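 also: background control endpoint measuring basal TAL promoter reporter mRNA not a specific factor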
Summary of the method: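 HepG2, transient MRTU transfection, 24 h compound exposure; RNA → oligo(dT) RT → PCR → 6-FAM primer extension → HpaI digest → CE fluorescence. Bidirectional curve fit vs DMSO. Background-control readout.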

[10] = ATG_TGFb_CIS: Attagene CIS-FACTORIAL HepG2 Assay for human Transforming Growth Factor (TGF) (AID 2282967); settings: HepG2 Attagene CIS TGFb reporter, mRNA transcription; actives raise or lower the signal
Summary of the method: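 HepG2 cells transiently transfected with cis-promoter-driven multiplexed reporter units; 24 h compound exposure. Reporter mRNA measured by RT-PCR, 6-FAM labeling, HpaI digestion and capillary electrophoresis; bidirectional fit versus DMSO baseline.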

[11] = ATG_VDRE_CIS: Attagene CIS-FACTORIAL HepG2 Assay for human Vitamin D Receptor Element (VDRE) (AID 2282968); settings: HepG2 VDRE cis-reporter transcription, actives raise or lower the signal
Summary of the method: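 Transient MRTU transfection of HepG2, 24 h compound exposure. Readout: reporter transcripts via RT-PCR and capillary electrophoresis, fluorescence. Bidirectional fit vs DMSO.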

[12] = target: Nuclear receptor subfamily 1 group I member 3 (Homo sapiens) (UniProt Q14994); assay: ATG_CAR_TRANS: Attagene TRANS-FACTORIAL HepG2 Assay for human Constitutive Androstane Receptor (CAR) (AID 2282969; active = hit-call score of the fitted dose curve at least 0.9, where 1 is the maximum;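 also: activators raise reporter mRNA above DMSO so AC50 marks induction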); settings: HepG2 Attagene TRANS-FACTORIAL CAR reporter
Chain of Nuclear receptor subfamily 1 group I member 3 (Homo sapiens) (Q14994 whole entry, looked up, the tested form may be a part): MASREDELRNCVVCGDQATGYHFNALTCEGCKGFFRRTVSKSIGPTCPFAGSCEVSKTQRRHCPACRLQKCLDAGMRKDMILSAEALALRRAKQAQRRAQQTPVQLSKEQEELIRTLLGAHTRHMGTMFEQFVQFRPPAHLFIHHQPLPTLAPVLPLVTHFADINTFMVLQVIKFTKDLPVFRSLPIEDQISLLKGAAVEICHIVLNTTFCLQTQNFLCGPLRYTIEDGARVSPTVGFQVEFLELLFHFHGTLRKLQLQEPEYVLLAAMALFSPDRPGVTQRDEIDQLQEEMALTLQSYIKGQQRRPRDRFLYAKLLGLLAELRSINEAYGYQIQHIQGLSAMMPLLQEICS
Summary of the method: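 Transiently transfected HepG2, multiplex TRANS reporters (CAR-Gal4 chimera driving GAL4-UAS reporter). 24 h dosing. Readout: reporter transcript by RT-PCR + capillary electrophoresis, fluorescence intensity; positive direction vs DMSO.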

[13] = target: Estrogen receptor (Homo sapiens) (UniProt P03372); assay: ATG_ERa_TRANS: Attagene TRANS-FACTORIAL HepG2 Assay for human Estrogen Receptor alpha (ERa) (AID 2282970; active = hit-call score of the fitted dose curve at least 0.9, where 1 is the maximum); settings: HepG2 Attagene TRANS ERa GAL4 reporter, mRNA
Chain of Estrogen receptor (Homo sapiens) (P03372 whole entry, looked up, the tested form may be a part): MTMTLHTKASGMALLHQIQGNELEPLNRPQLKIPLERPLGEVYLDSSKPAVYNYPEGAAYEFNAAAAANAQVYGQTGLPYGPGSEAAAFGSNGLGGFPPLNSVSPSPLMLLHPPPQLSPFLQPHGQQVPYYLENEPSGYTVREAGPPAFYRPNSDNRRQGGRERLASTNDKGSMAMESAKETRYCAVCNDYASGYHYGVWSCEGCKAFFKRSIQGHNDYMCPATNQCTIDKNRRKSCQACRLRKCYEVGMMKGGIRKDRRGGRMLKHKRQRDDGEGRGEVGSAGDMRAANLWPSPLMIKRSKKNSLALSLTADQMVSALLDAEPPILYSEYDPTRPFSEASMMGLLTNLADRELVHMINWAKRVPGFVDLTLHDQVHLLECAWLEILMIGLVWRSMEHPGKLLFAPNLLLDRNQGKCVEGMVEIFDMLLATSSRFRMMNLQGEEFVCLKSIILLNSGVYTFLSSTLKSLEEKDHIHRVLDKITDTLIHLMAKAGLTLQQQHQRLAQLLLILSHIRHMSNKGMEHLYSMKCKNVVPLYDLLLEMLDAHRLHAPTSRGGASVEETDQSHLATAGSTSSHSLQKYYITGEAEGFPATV
Summary of the method: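 Reporter mRNA induction after 24 hours, detected by fluorescent RT-PCR and capillary electrophoresis, gives the read-out. Cells are HepG2 transiently transfected with GAL4-UAS reporter transcription units responding to chimeric NR-Gal4. Activity is taken as gain of signal over DMSO baseline.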

[14] = target: X-box-binding protein 1 (Homo sapiens) (UniProt P17861); assay: ATG_Xbp1_CIS: Attagene CIS-FACTORIAL HepG2 Assay for human X-box Binding Protein 1 (XBP1) (AID 2282972); settings: HepG2 XBP1 cis-element reporter, Attagene multiplex; actives raise or lower the signal
Chain of X-box-binding protein 1 (Homo sapiens) (P17861 whole entry, looked up): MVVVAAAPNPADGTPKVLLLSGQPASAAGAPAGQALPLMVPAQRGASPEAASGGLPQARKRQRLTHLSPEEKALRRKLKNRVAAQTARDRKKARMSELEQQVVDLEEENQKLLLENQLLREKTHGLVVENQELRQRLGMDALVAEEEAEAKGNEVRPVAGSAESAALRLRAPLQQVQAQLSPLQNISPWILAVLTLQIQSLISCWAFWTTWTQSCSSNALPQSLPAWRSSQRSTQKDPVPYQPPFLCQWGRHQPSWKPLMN
Summary of the method: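 Multiplexed cis-reporter readout in transfected HepG2 liver cells. Exposure lasted 24 hours. Activity in either direction was fitted against DMSO as negative control and baseline.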

[15] = ATG_M_19_TRANS: Attagene TRANS-FACTORIAL HepG2 Assay for M19 Transcription Factor (Internal Marker) (AID 2282974; active = hit-call score of the fitted dose curve at least 0.9, where 1 is the maximum); settings: HepG2 Attagene TRANS-FACTORIAL M19 internal marker reporter
Summary of the method: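 HepG2 cells transiently transfected with multiple GAL4-UAS reporter transcription units were exposed to chemicals for 24 h. Reporter mRNA was read by RT-PCR, 6-FAM primer extension, HpaI digestion and capillary electrophoresis; gain of signal fitted relative to DMSO.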

[16] = ATG_GAL4_TRANS: Attagene TRANS-FACTORIAL HepG2 Assay for GAL4 (Internal Marker) (AID 2282976; active = hit-call score of the fitted dose curve at least 0.9, where 1 is the maximum); settings: HepG2 Attagene TRANS GAL4 internal marker reporter
Summary of the method: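 RT-PCR/capillary electrophoresis readout of reporter mRNA. HepG2, transient MRTU transfection (GAL4-UAS reporters), 24 h compound exposure. Background-control endpoint, positive direction vs DMSO baseline.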

[17] = ATG_PPRE_CIS: Attagene CIS-FACTORIAL HepG2 Assay for human Peroxisome Proliferator-activated Response Element (PPRE) (AID 2282958); settings: HepG2 PPRE cis-element reporter, Attagene transcription factor profiling; actives raise or lower the signal
Summary of the method: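 HepG2 cells transiently transfected with multiplexed cis-element reporter units measure endogenous transcription factor activity. After 24 h compound exposure, reporter mRNA is quantified by RT-PCR, 6-FAM labeling, HpaI digestion and capillary electrophoresis; bidirectional fits are made against DMSO baseline.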

[18] = ATG_TCF_b_cat_CIS: Attagene CIS-FACTORIAL HepG2 Assay for human T-Cell-Factor with beta-catenin (TCF/b-cat) (AID 2282965); settings: HepG2 TCF/beta-catenin cis-reporter transcription, actives raise or lower the signal
Summary of the method: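 HepG2, transient MRTU transfection, cis-element-driven reporters (endogenous TFs). 24 h compound exposure. Readout: reporter mRNA by RT-PCR + 6-FAM primer extension, HpaI digest, capillary electrophoresis. Gain/loss fit vs DMSO baseline.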

[19] = target: Steroid hormone receptor ERR1 (Homo sapiens) (UniProt P11474); assay: ATG_ERRa_TRANS: Attagene TRANS-FACTORIAL HepG2 Assay for human Estrogen-Related Receptor alpha (ERRa) (AID 2282971; active = hit-call score of the fitted dose curve at least 0.9, where 1 is the maximum); settings: HepG2 Attagene TRANS reporter, ERRa transactivation
Chain of Steroid hormone receptor ERR1 (Homo sapiens) (P11474 whole entry, looked up, the tested form may be a part): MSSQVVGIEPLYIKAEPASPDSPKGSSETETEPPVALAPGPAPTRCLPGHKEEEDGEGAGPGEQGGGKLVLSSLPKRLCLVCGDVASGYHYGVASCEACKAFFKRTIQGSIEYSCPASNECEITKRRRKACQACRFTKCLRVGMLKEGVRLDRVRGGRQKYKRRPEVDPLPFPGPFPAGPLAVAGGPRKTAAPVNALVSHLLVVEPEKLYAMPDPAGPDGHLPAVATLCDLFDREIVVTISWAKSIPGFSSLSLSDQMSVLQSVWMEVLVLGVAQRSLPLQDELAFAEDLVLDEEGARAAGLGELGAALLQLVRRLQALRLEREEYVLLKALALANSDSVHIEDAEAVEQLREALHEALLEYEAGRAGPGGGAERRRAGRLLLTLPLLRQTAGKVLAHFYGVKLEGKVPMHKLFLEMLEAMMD
Summary of the method: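 Transfected HepG2, 24 h dosing, ERRa-Gal4 chimera driving GAL4-UAS reporter. Readout: reporter mRNA via RT-PCR plus capillary electrophoresis (fluorescence). Positive direction vs DMSO control.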

Measured: AC50

Cc1c(Cl)cccc1Cl
not listed: [17] | [18] | [19]
inactive: all other assays above

Cn1ccnc1
not listed: [4] | [13] | [16]
inactive: all other assays above

CCCCNS(=O)(=O)c1ccccc1
active: [2] 26.7 µM
not listed: [12] | [16] | [17] | [19]
inactive: all other assays above

CCN(CC)c1cccc(C)c1
active: [2] 27.7 µM
not listed: [4] | [8] | [12] | [15]
inactive: all other assays above

N#Cc1ccc(C(c2ccc(C#N)cc2)n2cncn2)cc1
not listed: [3] | [12] | [15] | [16] | [19]
inactive: all other assays above

CC(C)=NNC(N)=S
not listed: [4] | [12] | [13] | [15] | [18] | [19]
inactive: all other assays above

CCCCCC(=O)OCC
not listed: [10] | [12] | [13] | [17] | [19]
inactive: all other assays above

Cc1c(O)cccc1O
active: [2] 127 µM | [13] 46.1 µM
not listed: [4] | [15] | [19]
inactive: all other assays above

C=C(C)C1CC=C(C)C(OC(C)=O)C1 (stereo not drawn)
not listed: [7] | [12] | [15] | [16] | [18]
inactive: all other assays above

CCC(C)C(=O)OC (stereo not drawn)
not listed: [4] | [11] | [12] | [13] | [16]
inactive: all other assays above

CCOC(=O)CC(=O)c1ccccc1
active: [2] 10.4 µM
not listed: [4] | [13] | [19]
inactive: all other assays above

C=CCCCCCCCCO
active: [2] 51.6 µM
not listed: [4] | [8] | [12] | [15] | [19]
inactive: all other assays above

CC1CC(=O)CC(C)(C)C1 (stereo not drawn)
not listed: [3] | [12] | [13] | [15] | [16] | [19]
inactive: all other assays above

CCCCCCCC(=O)OCC(COC(=O)CCCCCCC)OC(=O)CCCCCCC
not listed: [4] | [12] | [19]
inactive: all other assays above

CC(C)(C)C1CCC(=O)CC1
active: [8] 152 µM
not listed: [4] | [10] | [12]
inactive: all other assays above

CCC1(C)C(=O)N(Cl)C(=O)N1Cl (stereo not drawn)
active: [1] 49.8 µM | [2] 58.6 µM | [4] 37.9 µM | [11] 32.4 µM | [14] 47.1 µM
not listed: [3] | [12] | [18] | [19]
inactive: all other assays above

CCc1cccc(CC)c1
not listed: [3] | [11] | [12] | [15] | [18] | [19]
inactive: all other assays above

CC=CC(=O)OCC(C)C
not listed: [4] | [8] | [12] | [19]
inactive: all other assays above

Cc1ccc(C)c(OCCCC(C)(C)C(=O)O)c1
active: [2] 22.5 µM | [13] 20.2 µM
not listed: [11] | [12] | [15] | [17] | [19]
inactive: all other assays above

CCCCC(CC)COS(=O)(=O)O (stereo not drawn)
active: [2] 62.9 µM
not listed: [10] | [12] | [15] | [17]
inactive: all other assays above

c1ccc2sc(SSN3CCOCC3)nc2c1
inactive: [2] | [3] | [8] | [18] | [9] | [13]
active: [1] 100 µM | [4] 138 µM | [5] 70.4 µM | [6] 59.2 µM | [7] 139 µM | [14] 100 µM

CCCCCCCC(=O)OCC
not listed: [4] | [12]
inactive: all other assays above
